This is a sample that favours compounds with a hit; in the whole collection about 4% have one here.
ROMK mod: human ROMK K+ channel modulation, primary screen; Tet-inducible ROMK, thallium flux fluorescence; actives lie on both sides; B-score at 10 µM; P48048; AID 1918; 130,000 tested, 2% active;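 active means signal ratio slope over the read window, or its plate-corrected B-score, at least 3 SD from the plate mean, either direction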;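 further: B-score of the F/F0 ratio slope over 7 to 12 s after thallium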
Measles CPE: protection of cells from measles virus; Measles virus-infected cells, CPE protection, absorbance; protection (pct of control), % at 4 µM; 140,000 tested, 1.5% active; AID 841; in the data active means protection mostly above about 24%, no sharp cut-off; inactive means mostly below about 26%
HSV replic up: increases HSV replication in cells; AID 1956; HSV replication augmentation in cells, fold increase; 220,000 tested, 0.005% active; maximum fold increase; in the data active means maximum fold increase above about 1.5; inconclusive means no clear call, values can overlap the other calls; tested in PC3 cells
Arbovirus inh: blocks arbovirus infection; arbovirus infection cell-based antiviral screen; inhibition, % at 10 µM; 200,000 tested, 0.37% active; AID 1251; in the data active means inhibition above about 30%
KCC2 mod: KCC2 (human) Cl- transport modulation. 190,000 tested, 2.2% active. AID 1456. KCC2 cells, thallium flux FluoZin-2 fluorescence. Q9H2X9. B-score of Tl+ flux slope (higher = more flux/activation; lower = inhibition) at 10 µM;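 active means thallium flux slope and its plate-corrected score both differing from the plate sample mean at a set confidence after two filtering rounds, in either direction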;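 further: slope of fluorescence scaled to starting intensity during 10 to 20 s after thallium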
Large screens that a line does not name were inactive.

COc1ccc(NC(=S)N2CCC(c3nc4ccccc4o3)CC2)c(OC)c1	none (no result: ROMK mod, Measles CPE)
c1ccc(-c2cn3c(n2)-c2ccccc2C3)cc1	none (no result: ROMK mod)
CCOC(=O)c1ccccc1NS(=O)(=O)c1ccccc1	none (no result: ROMK mod)
CCCCc1ccc(NC(=S)NCCc2ccc(F)cc2)cc1	none (no result: Measles CPE)
O=C(NCc1ccccc1)C(=O)Nc1nc(C23CC4CC(CC(C4)C2)C3)cs1	KCC2 mod 3.9 (no result: ROMK mod)
COc1cc(CN2CCCC(C(=O)c3ccccc3SC)C2)cc(OC)c1 (centres undefined)	none (no result: Measles CPE, KCC2 mod)
COC(=O)c1cc(NC(=O)CSC2=NCCS2)cc(C(=O)OC)c1	none (no result: Measles CPE)
COc1ccc(OC)c(NC(=O)C2CCN(C(=O)c3cccs3)CC2)c1	none (no result: Measles CPE)
CCOc1cc(N2CCOCC2)c(OCC)cc1NC(=O)Cc1cccc(OC)c1	none (no result: ROMK mod)
COc1ccc(N2CCN(Cc3nc4cc(Cl)ccc4c(=O)[nH]3)CC2)cc1	none (no result: Measles CPE)
COc1cc(NC(=O)c2cccc(Cl)c2)c(OC)cc1NC(=O)CN1CCOCC1	Measles CPE 73 (no result: ROMK mod)
Cc1ccc(NC(=O)/C(=C/C=C/c2ccccc2)NC(=O)c2ccccc2)cc1	Arbovirus inh 30 (no result: ROMK mod)
N#CCN1CCC2(O)CCCCC2C1c1ccc2c(c1)OCO2 (centres undefined)	none (no result: ROMK mod, Measles CPE, Arbovirus inh)
O=C(Nc1nc(-c2ccc3c(c2)OCO3)cs1)C1COc2ccccc2O1 (centres undefined)	Arbovirus inh 52 (no result: ROMK mod)
O=C(NCc1ccco1)c1ccc(F)c(S(=O)(=O)N2CCCCC2)c1	none (no result: Measles CPE)
O=C(c1ccc(CSc2ccc(Cl)cc2)cc1)N1CCCC1	none (no result: Measles CPE)
OCC[C@H]1C[C@@H](O)[C@H](O)[C@@]2(CCCO2)O1	none (no result: ROMK mod, Measles CPE, Arbovirus inh, KCC2 mod)
CC(=O)Cn1ncc(Br)c(Br)c1=O	none (no result: Measles CPE)
c1ccc(-n2cnc3cc(NCc4ccccn4)ccc32)cc1	none (no result: ROMK mod)
Cc1ccc(-c2nnn(CC(=O)Nc3nnc(C(C)C)s3)n2)cc1	none (no result: Measles CPE)
Cc1cccc(COCC(Cc2ccccc2)N2CCN(C(=O)c3ccc(C(F)(F)F)cc3)CCC2=O)c1 (centres undefined)	none
Cc1ccc(S(=O)(=O)NCC(=O)N/N=C/c2ccccc2O)cc1	none (no result: Measles CPE)
CCOC(=O)C1=C(CN2CC(C)CC(C)C2)NC(=O)NC1c1ccc2c(c1)OCO2 (centres undefined)	none (no result: ROMK mod, Measles CPE, HSV replic up)
CC12CCC(C(=O)N3CCN(C(c4ccccc4)c4ccccc4)CC3)(OC1=O)C2(C)C (centres undefined)	Measles CPE 34 (no result: KCC2 mod)
CC(C)C1N=C2c3ccccc3N=C(SCC(=O)NCCc3ccc(S(N)(=O)=O)cc3)N2C1=O (centres undefined)	Measles CPE 43
O=C(Nc1ccc(N2CCCCC2)c(Cl)c1)c1cccnc1	Measles CPE 61 (no result: ROMK mod)
C=CCn1c(=S)[nH]c2ccc(Br)cc2c1=O	KCC2 mod 52 (no result: ROMK mod)
COC(=O)N/N=C\c1ccc(-c2cc(Cl)c(Cl)cc2Cl)o1	none
O=C(O)CSc1nnnn1C1CCCCC1	none (no result: ROMK mod, Measles CPE, KCC2 mod)
Cn1c(/C(C#N)=C(\O)CN2CCN(Cc3ccccc3)CC2)nc2ccccc21	KCC2 mod -6.1
COCC1=C(C(=O)OC)C(c2ccco2)n2ncnc2N1 (centres undefined)	none (no result: ROMK mod, Measles CPE, Arbovirus inh)
CCSCCOC(=O)C1=C(C)N(C)C(=O)NC1c1cc(OC)ccc1OC (centres undefined)	KCC2 mod 4.2
O=C(NC(=S)Nc1ccc(N2CCOCC2)c(Cl)c1)c1cncc(Br)c1	KCC2 mod 11
Cc1ccc2cn[nH]c2c1[N+](=O)[O-]	none (no result: Measles CPE)
S=c1[nH]nc(-c2cc3ccccc3o2)n1Cc1ccccc1	KCC2 mod 28
CCc1ccc2nc(NC(=O)c3cc(C)on3)sc2c1	KCC2 mod 42 (no result: ROMK mod)
CCN(CC)C1=CC2=CC(=C(C#N)C#N)CCC2CC1 (centres undefined)	Measles CPE 39, HSV replic up inconclusive (no result: ROMK mod)
Cc1cc(C)nc(SCC(=O)Nc2ccc(Br)cn2)n1	Measles CPE 18 (no result: ROMK mod)
Cc1ccc(S(=O)(=O)N(CC(=O)N2CCOCC2)C2CCCCC2)cc1	Measles CPE 17 (no result: ROMK mod)
CCn1c(CSCc2ccc(F)cc2)nnc1SCC(=O)N1CCN(c2ccccc2)CC1	none
CC12CCC(C(=O)NCc3ccccc3)(OC1=O)C2(C)C (centres undefined)	none
COc1ccc(NC(=O)Cn2cccc2)cc1Cl	Measles CPE 41
O=C(Nc1nc2ccccc2s1)c1cc(-c2ccccc2)nn1-c1ccccc1	Arbovirus inh 49
CCOC(=O)C1=C(N)OC2=C(C(=O)CCC2)C1c1ccco1 (centres undefined)	none (no result: KCC2 mod)
O=C(c1ccco1)N1CCN(C(=O)c2ccc(COc3ccc(Cl)cc3Cl)o2)CC1	KCC2 mod -3.4 (no result: ROMK mod, Measles CPE, Arbovirus inh)
CC(C)(O)P(=O)(O)CCc1ccccc1	none (no result: Measles CPE, Arbovirus inh)
O=C(NC(=S)Nc1ncc(Br)cc1Br)c1cncc(Br)c1	Measles CPE 40
COc1ccc(C2C=C(c3ccc(Br)s3)Nc3ncnn32)cc1OC (centres undefined)	HSV replic up inconclusive, Arbovirus inh 90 (no result: ROMK mod)
O=C(COC(=O)c1cccnc1Cl)NCc1ccc2c(c1)OCO2	Measles CPE 33
Fc1cccc(C2NN=C(c3ccccc3)S2)c1 (centres undefined)	KCC2 mod 26
Cc1nnc(SCCn2c(N3CCN(c4ccccc4)CC3)nc3c2c(=O)n(C)c(=O)n3C)s1	none (no result: ROMK mod, Measles CPE, HSV replic up, KCC2 mod)
O=C(Nc1ccccc1)N(c1ccccc1)C1C=CS(=O)(=O)C1 (centres undefined)	none (no result: ROMK mod, Measles CPE, Arbovirus inh)
O=C(Nc1nc(-c2cccc([N+](=O)[O-])c2)cs1)c1cccc([N+](=O)[O-])c1C(=O)O	none (no result: Measles CPE)
COc1ccc(CSC2=CS(=O)(=O)c3ccccc3N2)cc1	none (no result: Measles CPE)
S=C(Nc1ccc2nsnc2c1)NC1CCCCC1	Measles CPE 30 (no result: ROMK mod)
O=C(NC(c1ccccc1)C(Cl)(Cl)Cl)c1ccccc1 (centres undefined)	none
COC(CNC(=O)c1ccc(-n2c(=S)[nH]c3ccccc3c2=O)cc1)OC	none (no result: Measles CPE)
COC(=O)c1sc(NC(=O)CSc2nncs2)c(C(=O)OC)c1C	Measles CPE 31
CC1=NN(c2ccccc2)C(=O)/C1=C\c1c(C)[nH]n(-c2ccccc2)c1=O	ROMK mod -3.6
O=C(COC(=O)c1ccccc1)NCc1ccco1	Measles CPE 26 (no result: ROMK mod, KCC2 mod)
O=C(Nc1cccc(C(=O)N2CCOCC2)c1)c1cncc(Br)c1	Measles CPE 38 (no result: ROMK mod, KCC2 mod)
CC1(C)Cc2cccc(OCC(=O)Nc3ccccc3N3CCOCC3)c2O1	none (no result: KCC2 mod)
C[C@@H](C(=O)N1CCNCC1)n1cc(CCCN=C(N)N)nn1	KCC2 mod 2 (no result: ROMK mod, Measles CPE)
CNC(=O)c1ccc(OCc2ccccc2)c(OC)c1	Measles CPE 76
Cc1ccccc1Nc1scc(-c2ccc(Cl)cc2)[n+]1-c1ccccc1C	none (no result: Measles CPE)
O=C(O)CSCC(=O)NCc1ccc(Cl)cc1Cl	none (no result: Measles CPE)
CCc1cccc2c(C(=O)COC(=O)c3ccccc3)c[nH]c12	Measles CPE 28
COc1ccc(OC)c(NS(=O)(=O)c2ccc(Cl)nc2)c1	Measles CPE 32
C[n+]1cn(CC(O)COCc2ccccc2)c2ccccc21 (centres undefined)	none (no result: ROMK mod, HSV replic up)
CC(C)C(=O)Nc1ccc(NC(=O)c2ccco2)cn1	Measles CPE 55 (no result: ROMK mod)
CC(C)(C)c1ccc(C(=O)CS(=O)(=O)c2ccccc2)cc1	Measles CPE 48 (no result: ROMK mod, KCC2 mod)

Screening data: PubChem BioAssay, several laboratories
